Screening data as filed in PubChem.
In the library only some 3.7% were active in any assay of this set; here they are far more common.
Ecoli rRNA inh: reduced GFP signal of wild-type E. coli, primary screen, bacterial rRNA inhibitor project, GFP/RFP fluorescence, OD600, single point; 1.6% of 350,000 active; GFP signal change (wild-type ribosome), % (test concentration not listed); E. coli WT GFP vs humanized-ribosome RFP mutants, 24 h; active compounds read low; DMSO median 0, no signal -100;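 active means significant combined selectivity score with lowered wild-type GFP, culture density cut under 30%, mutant RFP and density less affected; inactive means any of these conditions unmet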
MLL AF4-AF9 inh: inhibitors of AF4 peptide binding to AF9, primary screen, biochemical, AlphaScreen, biotin-AF4 peptide, FLAG-AF9, single point. inhibition, % at 10 µM. AID 651704, 2012. 0.47% of 350,000 active;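 active means every replicate reaching a set inhibition limit, whatever the replicate mean, cut at about 25% in these data; inconclusive means mean inhibition reaches that limit but some replicates miss it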
Target sequence (P42568 whole entry, looked up): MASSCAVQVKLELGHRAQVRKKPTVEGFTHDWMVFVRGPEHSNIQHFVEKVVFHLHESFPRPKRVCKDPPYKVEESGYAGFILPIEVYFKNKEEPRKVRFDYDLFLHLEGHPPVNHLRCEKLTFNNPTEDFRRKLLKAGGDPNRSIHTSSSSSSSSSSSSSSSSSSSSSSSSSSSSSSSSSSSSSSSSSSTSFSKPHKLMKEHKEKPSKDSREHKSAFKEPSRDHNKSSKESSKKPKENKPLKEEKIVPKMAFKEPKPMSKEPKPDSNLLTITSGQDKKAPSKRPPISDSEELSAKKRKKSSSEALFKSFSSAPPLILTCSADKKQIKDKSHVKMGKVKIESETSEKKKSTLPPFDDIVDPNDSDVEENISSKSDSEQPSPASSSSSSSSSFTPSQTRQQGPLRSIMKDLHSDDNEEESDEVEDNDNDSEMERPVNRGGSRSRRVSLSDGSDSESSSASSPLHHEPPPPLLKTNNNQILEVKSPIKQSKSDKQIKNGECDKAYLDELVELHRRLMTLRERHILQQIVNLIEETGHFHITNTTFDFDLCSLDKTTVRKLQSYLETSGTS
esBAF inh: Bmi1 luciferase reporter increase in mESCs, primary screen, esBAF inhibitor project, mouse ES cells, Bmi1 luciferase knock-in, single point; 24 h; 100% = twice the neutral-well signal; AID 602393, 2012; 2% of 350,000 active; reporter increase, % at 12.5 µM; in the data active means activation above about 40%; inconclusive means no clear call, values can overlap the other calls;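 further: a rise in the Bmi1 reporter signal indicates esBAF inhibition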
Wnt act: Wnt/beta-catenin pathway activators, primary screen, cell-based, plate reader, single point | Wnt/beta-catenin reporter cell assay, activator | activation, % at 9.35 µM | 1.2% of 300,000 active | AID 743398, 2014; in the data active means activation above about 30%, passing the limit was not always enough; inconclusive means no clear call, values can overlap the other calls
MITF TRPM1 HTS: activators of MITF-driven TRPM1 promoter reporter, primary screen, cell-based, SK-MEL-5, luciferase, single point | SK-MEL-5 TRPM1-promoter luciferase, 24 h; % of positive control, neutral wells = 0 | activation, % at 12.5 µM | 0.75% of 300,000 active;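 active means mean activation of at least 80% with every replicate also reaching 80%; inconclusive means mean reaches 80% but some replicate falls short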
esBAF Ring1 qPCR: Ring1 mRNA increase in mouse ESCs, confirmation, esBAF inhibitor project, cell-based, mouse ESC, RT-qPCR, cherry-pick | shares compounds with esBAF inh | mouse ESC E14, Ring1 mRNA RT-qPCR fold change | fold change at 33 µM | 550 tested, under 10 active;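 active means Ring1 gene expression raised more than 2-fold over untreated cells in both replicates at either tested dose; inconclusive means only one replicate above 2-fold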;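 further: Ring1 transcript normalised to actin housekeeping signal by TaqMan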
Fgf4 repress: Fgf4 mRNA decrease in mouse ESCs, confirmation, esBAF inhibitor project, cell-based, mouse ESC, RT-qPCR, cherry-pick; mouse ESC E14, Fgf4 mRNA qPCR fold change; active compounds read low; Fgf4 expression fold change at 33 µM; 4% of 550 active; shares compounds with esBAF inh;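 active means Fgf4 expression under 0.8 fold of control in both repeat measurements at one or both tested doses; inconclusive means under 0.8 fold in just a single repeat measurement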;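 further: Fgf4 transcript normalised to actin in duplex TaqMan qPCR; cells exposed to compound for 24 h before lysis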
Bmi1 derepress: esBAF inhibition via Bmi1 de-repression, confirmation, cell-based, RT-qPCR, mouse ESC, single point, cherry-pick; shares compounds with esBAF inh; mouse ESE14 ES cells, Bmi1 mRNA qPCR fold; active compounds read high; fold change at 33 µM; 550 tested, under 10 active; AID 743180, 2013;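 active means Bmi1 expression fold change above 6 at either tested concentration, seen in replicate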;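 further: higher fold means more Bmi1 de-repression and stronger esBAF inhibition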
A549 tox SP: A549 cell cytotoxicity, cytotoxicity control, plate reader, single point, cherry-pick | shares compounds with esBAF inh | cell viability change % (negative = cytotoxic), % at 25 µM, hits read low | 550 tested, under 10 active | AID 743188, 2013; call rule not given here
HepG2 tox SP: HepG2 cell cytotoxicity, cytotoxicity control, plate reader, single point, cherry-pick; shares compounds with esBAF inh; active compounds read low; activity change, negative = inhibition, % at 25 µM; 4% of 550 active; AID 743189, 2013; in the data active means activity change below about -50%
HEK293 tox SP: HEK293 cell cytotoxicity, cytotoxicity control, plate reader, single point, cherry-pick | activity change, negative = inhibition, % at 25 µM, hits read low | shares compounds with esBAF inh | 3% of 550 active; in the data active means activity change below about -38%, passing the limit was not always enough
Of the large screens only hits and unclear results are named; the others gave an inactive call (follow-up assays come after a bar, where shown).

O=C(N/N=C/c1ccc(Cl)cc1)Nc1ccccc1	esBAF inh 59.3, MITF TRPM1 HTS 94.8 (no result: Ecoli rRNA inh, MLL AF4-AF9 inh) | esBAF Ring1 qPCR inactive | Fgf4 repress inactive | Bmi1 derepress inactive | A549 tox SP inactive | HepG2 tox SP inactive | HEK293 tox SP inactive
COc1ccc2c(c1OC)C(=O)OC2Nc1nc(-c2cc3cc(Br)ccc3oc2=O)cs1 (stereo not given)	Ecoli rRNA inh -26, esBAF inh 65, Wnt act 51, MITF TRPM1 HTS 144 | esBAF Ring1 qPCR inactive | Fgf4 repress inactive | Bmi1 derepress inactive | A549 tox SP inactive | HepG2 tox SP inactive | HEK293 tox SP inactive
O=C(Nc1ccccc1F)N[C@H]1CC[C@@H](CCNC(=O)C2CCOCC2)O[C@@H]1CO	none (no result: Wnt act, MITF TRPM1 HTS)
CCN(CC)C(=O)Oc1ccc2c(=O)c(-c3ccc(OC)cc3)coc2c1	esBAF inh 60.9, MITF TRPM1 HTS inconclusive | esBAF Ring1 qPCR inactive | Fgf4 repress inactive | Bmi1 derepress inactive | A549 tox SP inactive | HepG2 tox SP inactive | HEK293 tox SP inactive
C[C@@H]1CCCCO[C@@H](CN(C)C(=O)CCC(F)(F)F)[C@H](C)CN([C@@H](C)CO)C(=O)c2cc(NC(=O)Cc3ccccc3)ccc2O1	none (no result: Wnt act, MITF TRPM1 HTS)
Cc1cc(C)c2nc(-c3ccccc3)ccc2c1	esBAF inh 62.7 (no result: MITF TRPM1 HTS) | esBAF Ring1 qPCR inactive | Fgf4 repress inconclusive | Bmi1 derepress inactive | A549 tox SP inactive | HepG2 tox SP inactive | HEK293 tox SP inactive
COc1cc(OC)c2c(-c3cccc(/C=C/c4ccc(F)cc4)c3)cc(=O)oc2c1	esBAF inh 86, MITF TRPM1 HTS 96 | esBAF Ring1 qPCR inactive | Fgf4 repress inactive | Bmi1 derepress inactive | A549 tox SP inactive | HepG2 tox SP inactive | HEK293 tox SP inactive
CCc1ccccc1Nc1nc(-c2cccnc2)cs1	none (no result: MITF TRPM1 HTS)
Cc1ccc(S(=O)(=O)N2CCC[C@H]2C(=O)OCc2cc(=O)oc3cc(C)ccc23)cc1	none (no result: esBAF inh)
COc1ccc([C@H]2CC(=O)C=C(c3ccc(C)c([N+](=O)[O-])c3)C2)cc1	none
C[C@@H]1CN([C@H](C)CO)C(=O)c2cccc(NC(=O)Nc3ccc(C(F)(F)F)cc3)c2O[C@H]1CN(C)CC1CC1	none (no result: Wnt act, MITF TRPM1 HTS)
Cc1ccc(-c2nc3c(Cl)cc(C(F)(F)F)cn3c2Cc2ccsc2)cc1	none (no result: esBAF inh, MITF TRPM1 HTS)
O=C(Nc1ccc(Cl)c(Cl)c1)N[C@H]1CC[C@H](CCn2cc(C3CCCCC3)nn2)O[C@H]1CO	none (no result: Wnt act, MITF TRPM1 HTS)
Cc1cc(C)n2nc(SCC(=O)N(C)C3CCCCC3)nc2n1	none
Cc1cc(-c2nnco2)c(C)n1-c1ccccc1	esBAF inh 54.0 (no result: Ecoli rRNA inh, MLL AF4-AF9 inh) | esBAF Ring1 qPCR inactive | Fgf4 repress inactive | Bmi1 derepress inactive | A549 tox SP inactive | HepG2 tox SP inactive | HEK293 tox SP inactive
O=C(c1csc(Nc2ccccc2Cl)n1)N1CCCC1	esBAF inh 54 (no result: Ecoli rRNA inh, MLL AF4-AF9 inh, Wnt act, MITF TRPM1 HTS) | esBAF Ring1 qPCR inactive | Fgf4 repress inactive | Bmi1 derepress inactive | A549 tox SP inactive | HepG2 tox SP inactive | HEK293 tox SP inactive
COc1cccc(CN(C)C(=O)c2ccc(COc3ccc(Cl)cc3)cc2)c1OC	esBAF inh 59, MITF TRPM1 HTS inconclusive | esBAF Ring1 qPCR inactive | Fgf4 repress inactive | Bmi1 derepress inactive | A549 tox SP inactive | HepG2 tox SP inactive | HEK293 tox SP inactive
COc1ccccc1C(=O)Oc1ccccc1C(=O)Nc1ccccc1	esBAF inh 69 | esBAF Ring1 qPCR inactive | Fgf4 repress inactive | Bmi1 derepress inactive | A549 tox SP inactive | HepG2 tox SP inactive | HEK293 tox SP inactive
Fc1ccc2cc(-c3ccsc3)ncc2c1	esBAF inh 60, Wnt act 36 (no result: MLL AF4-AF9 inh) | esBAF Ring1 qPCR inactive | Fgf4 repress inactive | Bmi1 derepress inactive | A549 tox SP inactive | HepG2 tox SP inactive | HEK293 tox SP inactive
CCc1cc(C(=O)OC)c(NC(=O)CN2CCN(C(=O)c3ccco3)CC2)s1	none
O=C(O)c1cccc2cc(-c3ccccc3)oc(=O)c12	none (no result: MITF TRPM1 HTS)
C[C@@H]1CN([C@@H](C)CO)C(=O)Cc2cc(N(C)C)ccc2O[C@@H]1CN(C)Cc1ccccc1	none (no result: Wnt act, MITF TRPM1 HTS)
Cc1ccc2c(COC(=O)C34CC5CC(CC(C5)C3)C4)cc(=O)oc2c1	esBAF inh 95.8, MITF TRPM1 HTS 102.9 (no result: Ecoli rRNA inh, MLL AF4-AF9 inh, Wnt act) | esBAF Ring1 qPCR inactive | Fgf4 repress inactive | Bmi1 derepress inactive | A549 tox SP inactive | HepG2 tox SP inactive | HEK293 tox SP inactive
CCCN(C)C[C@@H]1OCCCC[C@@H](C)Oc2ccc(NC(=O)Nc3ccc4c(c3)OCO4)cc2C(=O)N([C@H](C)CO)C[C@H]1C	MLL AF4-AF9 inh 25 (no result: Wnt act, MITF TRPM1 HTS)
CSCc1nc2sc(C(=O)Nc3nc(C)cs3)c(C)c2c(=O)[nH]1	esBAF inh 60 (no result: Ecoli rRNA inh) | esBAF Ring1 qPCR inactive | Fgf4 repress inactive | Bmi1 derepress inactive | A549 tox SP inactive | HepG2 tox SP inactive | HEK293 tox SP inactive
c1ccc(NC2=NCCN2CC2CCCC2)cc1	none
N#Cc1ccc(-c2cn3c(n2)SCC3)cc1	esBAF inh 61 | esBAF Ring1 qPCR inactive | Fgf4 repress inactive | Bmi1 derepress inactive | A549 tox SP inactive | HepG2 tox SP inactive | HEK293 tox SP inactive
Cc1cc(C(=O)Nc2sc(C)c(-c3ccc(F)cc3)c2C(N)=O)no1	esBAF inh 77.5 (no result: Ecoli rRNA inh, MLL AF4-AF9 inh, Wnt act) | esBAF Ring1 qPCR inactive | Fgf4 repress inactive | Bmi1 derepress inactive | A549 tox SP inactive | HepG2 tox SP inactive | HEK293 tox SP inactive
O=C(NNC(=S)Nc1ccccc1)c1ccc2ncccc2c1	none (no result: esBAF inh)
Cc1ccc(C)c(OCC(=O)Nc2ccc(S(=O)(=O)Nc3ccccn3)cc2)c1C	none (no result: Ecoli rRNA inh, MLL AF4-AF9 inh, esBAF inh)
Cc1ccc(-c2nnc(/C=C/c3ccccc3)o2)cc1	none (no result: Ecoli rRNA inh, esBAF inh)
O=C(COC(=O)/C=C/c1cccc(Br)c1)Nc1cccc(S(=O)(=O)NC2=NCCC2)c1	none
